Common to all, as to experiment: NCI-60 one-dose screen, 48 h (100 = growth as untreated, 0 = no growth, -100 = all killed)
The test system of one assay is T-47D breast. Particulars: 10 µM.
For a further assay, the system named is BT-549 breast. To be noted: 10 µM.
The subject of another assay is MDA-MB-435 melanoma. To be noted: 10 µM.
Another assay deals with SW-620 colon. Particulars: 10 µM.
The test system of another assay is MCF7 breast. To be noted: 10 µM unless noted.
For another assay, the system named is HCT-116 colon. Particulars: 10 µM.
The test system of the next assay is HCC-2998 colon. Particulars: 10 µM.
The next assay deals with KM12 colon. Particulars: 10 µM.

Molecules are shown by their SMILES. About 83,000 compounds went through this panel and 20% of them were active in at least one assay; those are over-represented in the sample as a whole.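 Negative percent growth values reflect cell death: -40 means 40% of the cells present at the start died, and -100 means all died.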 Values without a mark were called inactive. The source made the active and inactive calls. Rule for the calls: active = growth percent below 10; inactive = the rest.

With `CC(=O)OCCO`, the growth in the assay on T-47D breast was 109%; in the assay on BT-549 breast, 109%; with MDA-MB-435 melanoma, 107%; in the assay with SW-620 colon it was 107%; in the assay on MCF7 breast it was 96.9%; in the assay with HCT-116 colon, 103%. The growth in the assay on HCC-2998 colon is 111%; with KM12 colon, 108%.
For `CC(=O)NCc1cc(C)c(C)cc1C`, the growth is 89% in the assay on T-47D breast; 100% in the assay on BT-549 breast; 114% in the assay with MDA-MB-435 melanoma; 107% in the assay with SW-620 colon; 97.4% in the assay on MCF7 breast; 101% in the assay on HCT-116 colon. The growth with HCC-2998 colon is 115%; in the assay with KM12 colon it was 95.7%.
With `CC1CC(O)C2C3(C)CCCC2(COC3=O)C12CCC1(CCOC1=O)O2` (configuration not stated), the growth in the assay with T-47D breast is 102%; in the assay on BT-549 breast, 96.1%; in the assay with MDA-MB-435 melanoma, 101%; in the assay with SW-620 colon, 102%; with MCF7 breast it was 103%; in the assay on HCT-116 colon, 97.4%. Further, the growth was 122% in the assay with HCC-2998 colon and 107% with KM12 colon.
As to `CN(C)CCN(Cc1ccccc1)c1ccccc1`, the growth with T-47D breast is 95%; in the assay with BT-549 breast, 119%; with MDA-MB-435 melanoma it was 95%; in the assay with SW-620 colon, 102%; with MCF7 breast, 112%; in the assay with HCT-116 colon, 113%. In addition, the results for the growth in the assay with HCC-2998 colon and in the assay on KM12 colon were 105% and 113%, respectively.
With `CNC(=O)c1ccccc1CC1(O)c2ccccc2Oc2ccccc21`, the growth was 49.4% in the assay on T-47D breast; 65% in the assay with BT-549 breast; -51.3% (active) with MDA-MB-435 melanoma; 29.2% in the assay on SW-620 colon; 25.6% in the assay with MCF7 breast; 32.4% in the assay on HCT-116 colon. The figures for the growth in the assay on HCC-2998 colon and in the assay on KM12 colon were 80.9% and 34.5%, respectively.
As for `Nc1ccc(N=Nc2ccc(O)cc2)c(N)n1`, the growth is 82.8% in the assay with T-47D breast; 57.2% in the assay with BT-549 breast; 69.3% in the assay with MDA-MB-435 melanoma; 104% with SW-620 colon; 93.4% in the assay with MCF7 breast; 86.3% in the assay with HCT-116 colon. In addition, the growth with HCC-2998 colon was 81.5%; in the assay with KM12 colon, 43.2%.
`O=[N+]([O-])c1cccc2nsnc12`: the growth was 103% in the assay on T-47D breast; 106% in the assay on BT-549 breast; 111% in the assay with MDA-MB-435 melanoma; 104% in the assay with SW-620 colon; 93.5% in the assay with MCF7 breast; 99.1% with HCT-116 colon. The growth was 111% in the assay with HCC-2998 colon and 104% in the assay on KM12 colon.
For `Cc1cccc(CO)c1`, the growth in the assay with T-47D breast is 98.8%; in the assay with BT-549 breast it was 106%; in the assay with MDA-MB-435 melanoma, 108%; in the assay on SW-620 colon, 103%; in the assay with MCF7 breast, 96.6%; with HCT-116 colon, 104%. In addition, the growth in the assay with HCC-2998 colon was 112%; in the assay with KM12 colon, 97%.
As to `CC(C)=NNC(N)=S`, the growth was 44.1% in the assay on T-47D breast; 88.3% in the assay with BT-549 breast; 80.2% with MDA-MB-435 melanoma; 68.7% in the assay on SW-620 colon; 7% (active) in the assay with MCF7 breast; 21.4% in the assay with HCT-116 colon. Further, the growth in the assay with HCC-2998 colon was 105%; in the assay with KM12 colon it was 94.9%.
As for `CC(C)COC(=O)COC(=O)OCCOCCOC(=O)OCC(=O)OCC(C)C`, the growth with T-47D breast was 96.7%; in the assay on BT-549 breast, 99.2%; in the assay with MDA-MB-435 melanoma, 119%; in the assay on SW-620 colon, 108%; with MCF7 breast, 98.7%; with HCT-116 colon, 103%. Also, the growth was 101% in the assay on HCC-2998 colon and 104% in the assay on KM12 colon.
Turning to `O/N=C/c1ccc(O)cc1O`, the growth was 94% in the assay with T-47D breast; 103% in the assay with BT-549 breast; 107% in the assay on MDA-MB-435 melanoma; 102% with SW-620 colon; 98.6% in the assay on MCF7 breast; 114% in the assay on HCT-116 colon. Further, the growth in the assay with HCC-2998 colon is 105%; with KM12 colon it was 99%.
Take `Cc1cc(=O)n(-c2ccc(F)cc2)[nH]1`: the growth is 69.5% in the assay on T-47D breast; 105% in the assay on BT-549 breast; 105% in the assay with MDA-MB-435 melanoma; 103% in the assay with SW-620 colon; 86.7% with MCF7 breast; 104% in the assay on HCT-116 colon. The growth in the assay on HCC-2998 colon and in the assay with KM12 colon was 106% throughout.
Turning to `CC1CC(O)CC(C)(C)C1` (configuration not stated), the growth was 104% in the assay on T-47D breast; 102% in the assay with BT-549 breast; 101% in the assay with MDA-MB-435 melanoma; 110% with SW-620 colon; 101% in the assay with MCF7 breast; 99.8% in the assay on HCT-116 colon. In addition, the figures for the growth with HCC-2998 colon and with KM12 colon were 109% and 90.3%, respectively.
Take `Cc1ccc(C(=O)N/N=C/c2ccc3c(c2)OCO3)cc1`: the growth is 94.7% with T-47D breast; 107% in the assay on BT-549 breast; 92.7% with MDA-MB-435 melanoma; 106% in the assay on SW-620 colon; 103% in the assay with MCF7 breast; 92.4% with HCT-116 colon. Further, the growth with HCC-2998 colon was 96%; in the assay with KM12 colon, 82.1%.
For `N#CC1(Nc2ccc3c4c(cccc24)CC3)CCCCC1`, the growth with T-47D breast was 54.9%; in the assay with BT-549 breast, 96.3%; in the assay with MDA-MB-435 melanoma, 99%; with SW-620 colon it was 110%; in the assay with MCF7 breast, 15.4%; with HCT-116 colon, 108%. The growth was 116% with HCC-2998 colon and 90.1% in the assay with KM12 colon.
As for `COc1ccc(C2(O)CCCCC2)cc1`, the growth is 98.2% in the assay with T-47D breast; 112% in the assay on BT-549 breast; 107% in the assay with MDA-MB-435 melanoma; 102% with SW-620 colon; 102% with MCF7 breast; 99.1% in the assay with HCT-116 colon. For the same compound, the results for the growth with HCC-2998 colon and with KM12 colon were 104% and 107%, respectively.
`CC1(C)/C(=C\CO)C2CCC1C2` (configuration not stated): the growth is 101% in the assay with T-47D breast; 102% in the assay on BT-549 breast; 123% with MDA-MB-435 melanoma; 106% with SW-620 colon; 104% with MCF7 breast; 96.8% with HCT-116 colon. For the same compound, the results for the growth with HCC-2998 colon and with KM12 colon were 104% and 114%, respectively.
With `c1ccc2c(N3CCCCC3)ncnc2c1`, the growth is 130% in the assay on T-47D breast; 90.8% in the assay with BT-549 breast; 109% with MDA-MB-435 melanoma; 98% with SW-620 colon; 96.6% with MCF7 breast; 88.4% in the assay on HCT-116 colon. For the same compound, the results for the growth in the assay with HCC-2998 colon and in the assay on KM12 colon were 81.1% and 103%, respectively.
For `O=C(Nc1ccccc1)OCCc1ccccc1`, the growth was 104% in the assay with T-47D breast; 98.1% with BT-549 breast; 99% in the assay on MDA-MB-435 melanoma; 106% with SW-620 colon; 93.7% in the assay with MCF7 breast; 109% with HCT-116 colon. Also, the growth in the assay on HCC-2998 colon is 99.7%; in the assay on KM12 colon, 111%.
As for `O=C(/C=C\c1ccc(O)cc1)c1ccccc1`, the growth in the assay with T-47D breast is 84.6%; with BT-549 breast, 37.4%; in the assay with MDA-MB-435 melanoma, 95%; with SW-620 colon, 101%; in the assay with MCF7 breast, 80.8%; in the assay on HCT-116 colon, 78.2%. Further, the growth is 112% with HCC-2998 colon and 71% in the assay on KM12 colon.
`COc1cccc(Sc2ccc([N+](=O)[O-])c3no[n+]([O-])c23)c1`: the growth was 40.2% with T-47D breast; 46.8% in the assay with BT-549 breast; 64.4% in the assay with MDA-MB-435 melanoma; -0.655% (active) in the assay on SW-620 colon; 39% in the assay with MCF7 breast; -91.4% (active) with HCT-116 colon. Also, the growth in the assay on HCC-2998 colon was 55.4%; in the assay on KM12 colon, 92.3%.
Turning to `CCO/C=C1\SC(=S)N(c2cccc(C)c2)C1=O`, the growth was 93.2% with T-47D breast; 114% in the assay with BT-549 breast; 103% with MDA-MB-435 melanoma; 103% in the assay on SW-620 colon; 90.5% in the assay with MCF7 breast; 109% with HCT-116 colon. Further, the growth in the assay on HCC-2998 colon was 106%; with KM12 colon, 103%.
As for `COc1cccc(/C=N/NC(=S)NC2CC3CCC2C3)c1O` (configuration not stated), the growth was 35.7% in the assay with T-47D breast; 79.8% in the assay on BT-549 breast; 76.4% in the assay on MDA-MB-435 melanoma; 57.9% with SW-620 colon; 37.8% in the assay with MCF7 breast; 24.8% in the assay on HCT-116 colon. Moreover, the growth in the assay with HCC-2998 colon is 96.3%; in the assay on KM12 colon it was 69.1%.
In the case of `c1ccc(Cc2ccccc2)cc1`, the growth was 93.4% in the assay on T-47D breast; 123% in the assay on BT-549 breast; 112% with MDA-MB-435 melanoma; 106% with SW-620 colon; 113% with MCF7 breast; 114% in the assay with HCT-116 colon. The growth is 106% with HCC-2998 colon and 98.9% with KM12 colon.

The record behind these values is PubChem BioAssay (NCI).
